Results on 29 molecules are retold here after PubChem BioAssay (NCATS).

Calls of active or inactive are those of the source. The call rests on the fitted dose curve; in most records, active means well fitted curve in the direction sought with a large enough effect; inconclusive means small, poorly fitted or top-dose-only effect, or another doubt; inactive means no such curve, though single readings can be large or run the other way.

Chain of Alpha-galactosidase (Coffea arabica) (Q42656 whole entry, looked up): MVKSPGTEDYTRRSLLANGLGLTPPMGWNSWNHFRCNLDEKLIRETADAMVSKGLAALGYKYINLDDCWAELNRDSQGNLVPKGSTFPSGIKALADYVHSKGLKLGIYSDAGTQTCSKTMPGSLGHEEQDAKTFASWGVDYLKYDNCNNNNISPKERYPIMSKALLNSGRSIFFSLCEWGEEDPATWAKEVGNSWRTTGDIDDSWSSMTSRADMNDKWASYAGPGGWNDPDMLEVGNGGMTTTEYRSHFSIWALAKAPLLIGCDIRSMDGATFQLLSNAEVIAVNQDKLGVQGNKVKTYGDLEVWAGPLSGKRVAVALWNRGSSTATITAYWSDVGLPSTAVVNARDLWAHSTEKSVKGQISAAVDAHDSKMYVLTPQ

This assay has as its target Alpha-galactosidase (Coffea arabica) (UniProt Q42656). Briefly: Counterscreen for Glucocerebrosidase Inhibitors: qHTS Assay for Coffee Bean alpha-Galactosidase at pH 4.5 (AID 957). The following applies: purified coffee bean alpha-galactosidase, fluorogenic substrate; series mostly up to 76.9 µM. An outline of the steps:
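Coffee bean alpha-galactosidase 2 nM, substrate 4-MU-alpha-Gal 80 uM, pH 4.5 citrate/Tween-20, 20 min RT. Cpd titration 0.7 nM–77 uM. Stop pH 10, fluorescence 365/440 nm; Hill-equation AC50.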
For `CN(C)CCOC(=O)COc1ccc(Cl)cc1`, the outcome was inactive.

With `Cn1c(=O)c2[nH]cnc2n(C)c1=O`, the molecule was classed as inactive.

`COc1ccc2cc([C@H](C)C(=O)O)ccc2c1`: the outcome was inactive.

Take `NCCS(=O)(=O)O`: the molecule was called inactive.

Take `CNCCC=C1c2ccccc2CCc2ccccc21`: the molecule was called inactive.

As to `O=C1NCC2(CCN(CCc3ccccc3)CC2)O1`, the result was inactive.

Take `Cc1nc2ccccn2c(=O)c1CCN1CCC(C(=O)c2ccc(F)cc2)CC1`: the call was inactive.

`CN(C)C(=O)Oc1ccc[n+](C)c1`: the call was inactive.

Take `CC(=O)c1ccc(S(=O)(=O)NC(=O)NC2CCCCC2)cc1`: the outcome was inactive.

On to `CCN(CC)C(=O)c1ccc(O)c(OC)c1`, for which the molecule was classed as inactive.

As for `Cc1nc2c([nH]1)c(=O)n(C)c(=O)n2Cc1ccco1`, the molecule was classed as inactive.

Consider `O=c1[nH]oc2c1CCNC2`, for which the result was inactive.

Regarding `CCn1nc(C(=O)O)c(=O)c2cc3c(cc21)OCO3`, the molecule was classed as inactive.

For `C[C@H](CS)C(=O)N1CCC[C@H]1C(=O)O`, the outcome was inactive.

As to `Nc1cc(=O)[nH]c(N)n1`, the call was inactive.

As to `CC(=O)Oc1cc(C(C)C)c(OCCN(C)C)cc1C`, the result was inactive.

On to `CCCCCCCCCCCCCCCC(=O)NCCO`, for which the result was inactive.

For `NC(N)=NC(=O)Cc1c(Cl)cccc1Cl`, the molecule was classed as inactive.

Turning to `O=C(O)CN(CCN(CC(=O)O)CC(=O)O)CCN(CC(=O)O)CC(=O)O`, the molecule was classed as inactive.

Regarding `Nc1ccc(S(=O)(=O)Nc2ccnn2-c2ccccc2)cc1`, the result was inactive.

On to `CCOC(=O)c1cnc2c(cnn2CC)c1NN=C(C)C`, for which the call was inactive.

`CC(C)Cc1ccc(C(C)C(=O)O)cc1` (centres undefined): the outcome was inactive.

As for `Cc1scc2c1N(C(=O)CN1CCN(C)CC1)c1ccccc1NC2=O`, the call was inactive.

As to `CNCCCC12CCC(c3ccccc31)c1ccccc12`, the outcome was inactive.

On to `CCN1CCC[C@H]1CNC(=O)c1cc(S(N)(=O)=O)ccc1OC`, for which the molecule was classed as inactive.

As for `CC[N+](CC)(CC)CCOc1cccc(OCC[N+](CC)(CC)CC)c1OCC[N+](CC)(CC)CC`, the result was inactive.

As for `COc1cc(-c2ccc(=O)[nH]n2)ccc1OC(F)F`, the molecule was called inactive.

Regarding `Cc1cnc(NC(=O)C2=C(O)c3ccccc3S(=O)(=O)N2C)s1`, the call was inactive.

With `CCCCC/C=C\C/C=C\C/C=C\C/C=C\CCCC(=O)NCC(=O)O`, the call was inactive.
